BRCA1 expr act = activators of BRCA1 expression; AID 624202; Potency, µM (series often up to 46.1 µM), without a hit: top-dose activation, most hits filed as activators; MCF7-BRCA1-FFLuc reporter, luminescence, 48 h; response scale: scaled: vehicle 0%, 10 µM genistein 100%; 380,000 compounds, 1.1% hits; also: nearly all actives have a fitted effect of over 80% in size
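48 h compound treatment of MCF7-BRCA1-FFLuc cells (phenol-red free MEM, 37 °C), then 15 min with luciferase substrate and luminescence imaging.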
PLK1 PBD inh = inhibitors of human PLK1 polo-box domain binding; P53350; Plk1 PBD binding of FITC phosphopeptide, fluorescence polarization; Potency, µM, inactives show max response, negative = inhibition, actives largely listed as inhibitors; 360,000 compounds, 2.8% hits; AID 720504; also: series mostly up to about 57 µM; % is scaled to controls: 0 for no effect and ±100 for the full control effect; nearly all actives have a fitted effect of over 65% in size
VDR inhibitor = vitamin D3 receptor (human) inhibition | VDR-SRC2-3 peptide fluorescence polarization, 2 h | Potency, µM, inactives show max response, negative = inhibition, most hits filed as inhibitors | P11473 | 400,000 compounds, 0.93% hits; also: % is scaled to controls: 0 for no effect and ±100 for the full control effect
Target sequence (P11473 whole entry, looked up): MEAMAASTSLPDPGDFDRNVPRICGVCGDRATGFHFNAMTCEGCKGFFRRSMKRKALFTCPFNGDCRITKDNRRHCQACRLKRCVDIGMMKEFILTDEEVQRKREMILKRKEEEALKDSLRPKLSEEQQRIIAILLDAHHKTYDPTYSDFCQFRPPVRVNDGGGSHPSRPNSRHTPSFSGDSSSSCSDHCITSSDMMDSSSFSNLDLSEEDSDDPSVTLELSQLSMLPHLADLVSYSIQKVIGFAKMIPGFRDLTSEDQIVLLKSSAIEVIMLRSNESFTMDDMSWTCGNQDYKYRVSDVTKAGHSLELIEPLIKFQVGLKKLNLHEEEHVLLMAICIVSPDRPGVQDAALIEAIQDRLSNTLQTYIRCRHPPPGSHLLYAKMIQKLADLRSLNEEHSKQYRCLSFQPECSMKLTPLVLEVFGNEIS
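Fluorescence polarization assay measuring small-molecule disruption of VDR binding to the coregulator peptide SRC2-3. Compounds were pin-transferred (23 nl) into the reagent mix and incubated 2 h at room temperature before reading.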
Tb PFK block = blocks T. brucei phosphofructokinase; 330,000 compounds, 0.17% hits; AID 485367; Potency, µM (highest dose often 57.5 µM), for inactives: top-dose activity, negative = inhibition, actives largely listed as inhibitors; T. brucei PFK, ADP-Glo luminescence;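 also: 0% = uninhibited 1x PFK enzyme wells and -100% = no-enzyme wells; nearly all actives have a fitted effect of over 60% in size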
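PFK 1.25 nM, F6P 0.5 mM, ATP 0.1 mM, 0.1 M TEA pH 8.0, 5 mM MgCl2, 0.01% Tween20, 0.1% BSA; 45 min RT. ADP-Glo readout. qHTS titration up to 57 uM; curves fitted, compounds curve-classed.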
* marks the source's active call; other numbers are inactive results. Most compounds without a hit are left out; they make up all but 3.9% or so of the library. Calls follow the shape of the dose curve; as a rule, active = well fitted curve in the direction sought with a large enough effect; inconclusive = small, poorly fitted or top-dose-only effect, or another doubt; inactive = no such curve, though single readings can be large; an effect the other way counts as inactive or inconclusive. Potency is read from the fitted curve at half-maximal effect.

`CC(C)(C)OC(=O)N(c1cccc2cccnc12)S(=O)(=O)c1ccccc1Br` gave BRCA1 expr act -2.3% and VDR inhibitor -15.0%.
Screening COc1ccc(-c2csc(N)n2)cc1 returned BRCA1 expr act 10µM*, PLK1 PBD inh 0.6%, VDR inhibitor -12.6% and Tb PFK block 0.2%.
For CN1N=C(C(=O)N2CCc3c([nH]c4ccccc34)C2c2ccccc2Cl)CCC1=O (centres undefined) the results were BRCA1 expr act -6.1%, PLK1 PBD inh 26.7µM*, VDR inhibitor -3.9% and Tb PFK block 6.4%.
CSCc1ccc(C(=O)Nc2cccc(C)c2C)cc1 was read as BRCA1 expr act 11.2µM*, PLK1 PBD inh -1.6%, VDR inhibitor -9.4% and Tb PFK block -0.4%.
`COc1cccc(NC(=O)CSc2nnc(-c3ccco3)c(-c3ccco3)n2)c1` gave BRCA1 expr act -14.2%, PLK1 PBD inh 13.4µM*, VDR inhibitor 89.1µM* and Tb PFK block inconclusive.
Screening O=C(N/N=C/c1cccc([N+](=O)[O-])c1)c1cccs1 returned BRCA1 expr act 12.6µM*, PLK1 PBD inh 0.6%, VDR inhibitor 4.1% and Tb PFK block 2.8%.
`O=c1c(=Nc2ccccc2O)c(=O)c2ccccc12` gave BRCA1 expr act 11.2µM*, PLK1 PBD inh -14.2%, VDR inhibitor inconclusive and Tb PFK block 8.4%.
C=CC(C1=CC(=O)C(OC)=C(OC)C1=O)c1ccccc1 (centres undefined) was read as VDR inhibitor 1µM*.
For O=S(=O)(O)c1cccc2c(N=Nc3ccc(O)c4ncccc34)cccc12 the results were BRCA1 expr act -11.5%, PLK1 PBD inh 21.2µM*, VDR inhibitor -12.0% and Tb PFK block inconclusive.
For CC(=O)Oc1ccc(-c2cc3ccccc3oc2=O)cc1 the results were BRCA1 expr act 12.6µM*, PLK1 PBD inh -1.9% and VDR inhibitor -14.5%.
Screening COc1ccc(C(=S)N2CCN(c3ccccc3Cl)CC2)cc1OC returned BRCA1 expr act -6.3%, PLK1 PBD inh 9.47µM*, VDR inhibitor inconclusive and Tb PFK block inconclusive.
Screening CCOc1cc(/C=C2\C(=O)N(c3nc(-c4ccc(Br)cc4)cs3)N=C2c2ccccc2)ccc1O returned BRCA1 expr act -7.3%, PLK1 PBD inh inconclusive, VDR inhibitor -15.2% and Tb PFK block 0.8%.
Screening c1cc2c(cc1OCCNC1CCCC1)CCC2 returned Tb PFK block -0.1%.
COCCN(C(=S)Nc1c(C)cc(C)cc1C)C(C)c1cccnc1 (centres undefined) was read as BRCA1 expr act -8.0%, PLK1 PBD inh 5.97µM*, VDR inhibitor 44.7µM* and Tb PFK block inconclusive.
For O=C(C=Cc1ccc(Cl)s1)c1ccc(Cl)s1 the results were BRCA1 expr act 78.8%, PLK1 PBD inh -6.8% and VDR inhibitor inconclusive.
CCc1ccc(NC(=O)C(C)Sc2nc(-c3ccco3)c(C#N)c(=O)[nH]2)cc1 (centres undefined) was read as BRCA1 expr act -17.9%, PLK1 PBD inh 23.8µM*, VDR inhibitor inconclusive and Tb PFK block 1.1%.
For COc1cccc(N2CCN(C(=O)C3Cc4ccccc4N3C(C)=O)CC2)c1 (centres undefined) the results were VDR inhibitor 5.1%.
Screening COCC(=O)N(C)C[C@H]1Oc2ncc(Br)cc2C(=O)N([C@@H](C)CO)C[C@H]1C returned BRCA1 expr act 0.6% and PLK1 PBD inh -0.1%.
Screening Fc1ccccc1NC(=S)NCCc1cccc(Cl)c1 returned BRCA1 expr act 7.94µM*, PLK1 PBD inh -1.6%, VDR inhibitor 4.2% and Tb PFK block 1.6%.
For COC(=O)c1sccc1S(=O)(=O)N1CCN(c2ccccc2)CC1 the results were BRCA1 expr act 0.4% and VDR inhibitor -2.4%.
Screening CCOc1ccc2nc(N(Cc3cccnc3)C(=O)c3ccco3)sc2c1 returned VDR inhibitor 7.0%.
For CCN(CC)S(=O)(=O)c1ccc(-c2cn3cc(Cl)ccc3n2)cc1 the results were BRCA1 expr act 30.1%, PLK1 PBD inh 11.9µM*, VDR inhibitor -20.7% and Tb PFK block 2.1%.
